Bioassay records: PubChem, several laboratories
IL1B NFkB inh = inhibitors of IL-1B driven NFkB p65 nuclear import, primary screen, imaging, HUVEC, IL-1B stimulus, high-content imaging | HUVEC IL-1B NFkB p65 nuclear translocation imaging | inhibition, % at 2 µM | actives 0.43% (n = 94,000) | AID 796, 2007;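 active = inhibition above about 30% together with a positive call from visual inspection of the well image, limit read from the data; inconclusive = inhibition above a set limit but visual check negative; inactive = inhibition not above a set limit, visual check negative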;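 note: nuclear over cytoplasmic p65 intensity ratio measured by imaging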
sEH activator = soluble epoxide hydrolase activators, primary screen, biochemical, human sEH; purified human sEH enzymatic activity, activator screen; activation, % at 2 µM; actives 0.04% (n = 91,000); AID 717, 2007; in the data active = activation above about 37%
sEH inh = soluble epoxide hydrolase inhibitors, primary screen, biochemical, human sEH | Bifunctional epoxide hydrolase 2 (Homo sapiens), P34913 | recombinant human sEH enzymatic activity assay | inhibition, % at 2 µM | actives 0.34% (n = 91,000) | AID 707, 2007; in the data active = inhibition above about 80%
HUVEC tox IL1B = cytotoxicity in IL-1B stimulated HUVEC, primary screen, cytotoxicity control for IL-1B NFkB translocation project, imaging, Hoechst nuclear count, IL-1B stimulus; actives 0.41% (n = 94,000); HUVEC cell count loss; cell count reduction, % at 2 µM; AID 845, 2007;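 active = cell count reduction more than 3 SD above the screen-wide mean, cut at about 70% in these data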
NFkB transloc pot = enhancers of NFkB p65 translocation in HUVEC – imaging, IL-1B stimulus, high-content imaging, primary screen; HUVEC IL-1B NFkB p65 nuclear translocation imaging; activation, % at 2 µM; actives 0.3% (n = 94,000); AID 819, 2007;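 active = activation above 40%, about the mean plus 3 SD, also judged a hit on visual image review; inconclusive = activation above 40% but not a hit on visual review; inactive = activation not above 40% and no visual hit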;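 note: percent activation is computed from the nuclear over cytoplasmic p65 intensity ratio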
Cav3 T inh = Cav3.2 calcium influx blockers – cell-based, Fluo-4 calcium fluorescence, FDSS, MLSMR library, primary screen; B-score at 10 µM; actives 4% (n = 100,000); Cav3.2-expressing cells; hits give low values; Voltage-dependent T-type calcium channel subunit alpha-1H (Homo sapiens), O95180;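 active = single-dose well whose peak fluorescence ratio is a statistical outlier from its plate by either plate-standardised score or position-corrected B-score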
Large screens that a line does not name were inactive. An excerpt weighted towards active compounds, which were near 4.6% of everything screened.

CCOC(=O)C1=C(C)NC(=O)NC1c1cn(-c2ccccc2)nc1-c1cccs1 (centres undefined)	none (no result: IL1B NFkB inh, sEH activator, sEH inh, HUVEC tox IL1B, NFkB transloc pot)
O=C(COc1cccc2ccccc12)N1CCN(c2ccccc2)CC1	none (no result: IL1B NFkB inh, HUVEC tox IL1B, NFkB transloc pot, Cav3 T inh)
Cc1c(C(=O)N2CCCCC2)oc2ccc(S(=O)(=O)N3CC(C)CC(C)C3)cc12 (centres undefined)	none (no result: Cav3 T inh)
COc1ccc2cc(C(=O)c3ccccc3)c(=O)oc2c1	none
CCN1C(=O)N(c2cccc3ccccc23)C(C)=CC1(C)C	Cav3 T inh -5.7
Cc1ccc(C)c(NC(=O)CSc2nnc(-c3ccccc3C)o2)c1	Cav3 T inh -5.54
Cc1ccc(NC(=O)C(c2ccc(Cl)cc2)N2CCCCC2)cc1 (centres undefined)	Cav3 T inh -7
COC(=O)c1ccc(N2CCCCC2)c(NS(=O)(=O)c2ccc(C)cc2)c1	Cav3 T inh -3.7
COc1cccc(N2CCN(C3CC(=O)N(c4ccc(F)c(Cl)c4)C3=O)CC2)c1 (centres undefined)	IL1B NFkB inh 96, HUVEC tox IL1B 88
COc1ccccc1-c1noc(CCC(=O)Nc2cccc(C(F)(F)F)c2)n1	Cav3 T inh -7.6 (no result: IL1B NFkB inh, sEH activator, sEH inh, HUVEC tox IL1B, NFkB transloc pot)
CC(=O)c1c(O)c(C)c(-c2ccccc2)n(-c2ccccc2)c1=O	Cav3 T inh -3.6
CC(C)(C)C(=O)NCCCc1nc2ccccc2n1CCCOc1ccc(Cl)cc1	Cav3 T inh -6.7
Clc1ccc(OCc2nnc(SCc3nnc(-c4ccccc4)o3)o2)c(Cl)c1	Cav3 T inh -6.1
Cc1cc(C(=O)NCCN2CCN(c3cccc(Cl)c3)CC2)n(-c2ccccc2)n1	none (no result: IL1B NFkB inh, sEH activator, sEH inh, HUVEC tox IL1B, NFkB transloc pot)
COc1cc(C2c3c(oc4ccccc4c3=O)C(=O)N2CCN2CCOCC2)cc(OC)c1OC (centres undefined)	none (no result: IL1B NFkB inh, sEH activator, sEH inh, HUVEC tox IL1B, NFkB transloc pot)
Cc1sc2nc(CN3CCOCC3)nc(NCCc3ccccc3)c2c1C	none
COc1cccc(OC)c1C(=O)N1CCN(S(=O)(=O)c2ccc(C)cc2)CC1	IL1B NFkB inh 32
Cc1cc(C(=O)OCC(=O)NCc2ccco2)c(C)n1-c1ccc(F)cc1	Cav3 T inh -4.4 (no result: IL1B NFkB inh, sEH activator, sEH inh, HUVEC tox IL1B, NFkB transloc pot)
CCOC(=O)C1CCN(c2nc3ccccc3nc2C(C#N)C(=O)OC(C)COC)CC1 (centres undefined)	Cav3 T inh -4.4 (no result: IL1B NFkB inh, sEH activator, sEH inh, HUVEC tox IL1B, NFkB transloc pot)
CCOC(=O)CNc1nc(OCC#N)nc(N2CCOCC2)n1	none
Cc1ccc(C(=O)CSc2nc(C)cc(C)c2C(N)=O)cc1	none
O=C(NCc1ccco1)C1CC(c2cccc([N+](=O)[O-])c2)=NO1 (centres undefined)	none
O=C(CSc1nnc(CNc2cccc(C(F)(F)F)c2)n1Cc1ccco1)NCc1ccco1	NFkB transloc pot 69
CCCc1c(O)c2ccccc2n(-c2ccccc2)c1=O	none
Cc1ccccc1CSc1nnc(-c2cccs2)n1Cc1ccco1	Cav3 T inh -6.5
Cc1noc(NS(=O)(=O)c2ccc(NC(=O)CSc3nc4c(cc3C#N)CCC4)cc2)c1C	NFkB transloc pot 68
Cc1ccc(-c2noc(CCC(=O)NCCc3ccccc3Cl)n2)cc1	none
O=C(Cn1cnc2c(nnn2Cc2ccccc2)c1=O)N1CCN(c2ccccc2)CC1	none (no result: IL1B NFkB inh, sEH activator, sEH inh, HUVEC tox IL1B, NFkB transloc pot)
O=C(O)c1cc(C(F)(F)F)nc2ccccc12	none (no result: IL1B NFkB inh, sEH activator, sEH inh, HUVEC tox IL1B, NFkB transloc pot)
O=S(=O)(Nc1ccc(Cc2ccncc2)cc1)c1cccs1	none
CCOc1nc(NCc2ccco2)nc(Nc2ccc(OC)cc2)n1	none
Cc1ccc(C)c(S(=O)(=O)C(C#N)c2nc3ccccc3nc2N2CCOCC2)c1 (centres undefined)	none
COC(=O)C(Cc1cnc(Cl)s1)(C(=O)OC)c1ccc(C(F)(F)F)cc1[N+](=O)[O-]	Cav3 T inh -8.6
CCOC(=O)c1[nH]c(C)c(C(=O)OCC(=O)NC(=O)NC(C)(C)C)c1C	none
O=C(c1ccc(Cl)c(Cl)c1)N(Cc1ccco1)c1ccc(O)cc1	Cav3 T inh -7.4
COc1ccc(CC(=O)NC(C)c2nnc(SCC(=O)c3ccc(Br)cc3)n2C)cc1 (centres undefined)	none
O=C(Nc1nc(-c2ccc3c(c2)OCO3)cs1)C1COc2ccccc2O1 (centres undefined)	Cav3 T inh -5.3 (no result: IL1B NFkB inh, sEH activator, sEH inh, HUVEC tox IL1B, NFkB transloc pot)
Cc1ccc(C(=O)Nc2nc(=O)n(C(=O)c3ccccc3C)s2)cc1	Cav3 T inh -7.4 (no result: IL1B NFkB inh, HUVEC tox IL1B, NFkB transloc pot)
